An excerpt weighted towards active compounds, which were near 1.4% of everything screened.
MbtI inh – inhibitors of Mycobacterium tuberculosis siderophore enzyme MbtI; purified MbtI enzyme, fluorescence intensity read-out; inhibition, % (no concentration beside the values); 100,000 compounds, 0.89% hits; AID 493033; in the data active = inhibition mostly above about 56%, no sharp cut-off; inactive = mostly below about 77%
AID504770 – E. coli YBA685 growth inhibition, screen for V. cholerae RctB inhibitors | E. coli YBA685 rctB-dependent plasmid, OD600 growth, 3 h; active compounds read low | z-score (concentration not given with the values) | 130,000 compounds, 0.27% hits | AID 504770; in the data active = z-score below about -2, passing the limit was not always enough
MenB inh – inhibitors of Mycobacterium tuberculosis MenB enzyme. P9WNP5. MenB enzyme assay, absorbance read-out. inhibition, % (test concentration not listed). 100,000 compounds, 0.43% hits; in the data active = inhibition above about 21%, passing the limit was not always enough
Target sequence (P9WNP5 whole entry, looked up): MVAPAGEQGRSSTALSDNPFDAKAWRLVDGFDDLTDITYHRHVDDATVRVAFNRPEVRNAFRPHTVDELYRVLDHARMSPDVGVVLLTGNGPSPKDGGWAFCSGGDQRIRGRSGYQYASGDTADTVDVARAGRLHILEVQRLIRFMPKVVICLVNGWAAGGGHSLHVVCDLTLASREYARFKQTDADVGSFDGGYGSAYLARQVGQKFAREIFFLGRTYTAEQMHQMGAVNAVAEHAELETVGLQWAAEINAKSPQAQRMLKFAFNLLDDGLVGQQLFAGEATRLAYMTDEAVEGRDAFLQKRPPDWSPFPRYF
PV pol inh – inhibitors of poliovirus RNA polymerase binding and polymerization; P03300; poliovirus polymerase elongation, fluorescence polarization; active compounds read low; % elongation, % (compound at 16.7 µg/mL); 150,000 compounds, 0.66% hits; in the data active = % elongation below about 90%
The depositor's hits bear a star.

What do the screens show for `Cc1nnc(SCc2ccc(C#N)cc2)n1C1CC1`?
MbtI inh: -6; AID504770: -0.75; MenB inh: -7; PV pol inh: 99

What do the screens show for `Nn1c(SCc2ccccc2)n[nH]c1=S`?
MbtI inh: 70*; AID504770: -0.3; MenB inh: -5; PV pol inh: 96

Results for CC(C)NC(=O)NC(C)C ?
MbtI inh: 2; AID504770: -2.2; MenB inh: -17; PV pol inh: 101

What do the screens show for `Cc1nn(-c2ccccc2)c(OC(=O)C2CC2)c1S(=O)(=O)c1ccccc1`?
AID504770: -0.15

What do the screens show for `NNc1cccc(C(F)(F)F)c1`?
MbtI inh: -1; AID504770: -1.1; PV pol inh: 104

How did O=C(c1ccccc1O)N1CCOCC1 do in these assays?
AID504770: 0.85; MenB inh: -7; PV pol inh: 112

Results for Cc1ccc(Cl)cc1NC(=O)Nc1cn(CC(C)C)c(=O)c2ccccc12 ?
PV pol inh: 69*

What do the screens show for `N/C(=N\C(=S)Nc1ccccc1)N1CCOCC1`?
MbtI inh: -1; AID504770: 1.5; MenB inh: -26; PV pol inh: 103

How did COC(=O)C1C(O)=C(C=Nc2ccccc2)C(=O)CC1(C)C (configuration not stated) do in these assays?
MbtI inh: 31; AID504770: 0.6; MenB inh: 34*; PV pol inh: 101

What do the screens show for `COc1ccccc1NC(=O)[C@H](Cc1ccccc1)N1Cc2ccccc2C1=O`?
MbtI inh: -2; AID504770: 1.2; MenB inh: -3; PV pol inh: 103

What do the screens show for `COc1ccc(C(=O)n2c(=S)nc3cc(C)ccn32)cc1`?
AID504770: 1.9; MenB inh: -16; PV pol inh: 79*

How did Cn1c(=O)[nH]c(=O)c2c1nc1n2CCCN1c1ccccc1 do in these assays?
MbtI inh: -12; AID504770: -0.65; MenB inh: 36*; PV pol inh: 101

What do the screens show for `Cn1c(SCC(=O)NC(=O)Nc2ccccc2F)nc2cc(S(N)(=O)=O)ccc21`?
MbtI inh: 96*; AID504770: -0.3; MenB inh: -39; PV pol inh: 85*

What do the screens show for `O=C(NC1CCCc2ccccc21)c1cc(S(=O)(=O)N2CCCCC2)c[nH]1` (configuration not stated)?
MbtI inh: -6; AID504770: 2; MenB inh: -44; PV pol inh: 101

What do the screens show for `Cc1ccc2cc(C#N)c(N3CCCN(C(=O)C4CCCCC4)CC3)nc2c1`?
MbtI inh: 4; AID504770: 0; MenB inh: 17; PV pol inh: 99

How did CC(C)C/C(O)=C/c1nc2cc(Cl)ccc2oc1=O do in these assays?
MbtI inh: 22; AID504770: -1.1; MenB inh: 85*; PV pol inh: 101

Results for COc1ccc(-c2sccc2C(C)C(=O)O)cc1 (configuration not stated) ?
MbtI inh: 6; AID504770: 0.75; MenB inh: 27*; PV pol inh: 105

What do the screens show for `Cc1occc1C(=O)NCc1ccccc1`?
MbtI inh: 1; AID504770: -0.15; MenB inh: 56*; PV pol inh: 100

How did Cc1cc(C(=O)N/N=C2\C(=O)c3cccc4cccc2c34)c(C)o1 do in these assays?
MbtI inh: 4; AID504770: 0; MenB inh: -35; PV pol inh: 102

What do the screens show for `COc1ccc2c(c1)cc1n2CCN2CCN=C12`?
MbtI inh: -2; AID504770: -0.2; MenB inh: -3; PV pol inh: 100

How did O=C(CSc1ncc(C(F)(F)F)cc1Cl)N1CCNC1=O do in these assays?
MbtI inh: 58*; AID504770: 1.2; MenB inh: 3; PV pol inh: 104

What do the screens show for `COC(=O)CC1C(=O)NCCN1C(=O)CSc1nc2ccccc2s1` (configuration not stated)?
MbtI inh: 97*; AID504770: 0.15; MenB inh: -56; PV pol inh: 95

How did O=C(CN1CSCC1=O)Nc1ccc2nc(N3CCOCC3)sc2c1 do in these assays?
MbtI inh: 6; AID504770: 0.5; MenB inh: -41; PV pol inh: 101

How did O=C(CN1CCOCC1)N(C1CCCCC1)C1CCS(=O)(=O)C1 (configuration not stated) do in these assays?
MbtI inh: -6; AID504770: 1.1; MenB inh: -4; PV pol inh: 101

What do the screens show for `Nc1c(-c2ccccc2)nc2sccn12`?
MbtI inh: 88*; AID504770: 1.8; MenB inh: 81*; PV pol inh: 94

What do the screens show for `CC1=C(CCN2CCN(CCO)CC2)C(C)(C)CCC1`?
MbtI inh: -1; AID504770: -0.05; MenB inh: -15; PV pol inh: 100

Results for COc1ccc(-c2nnc3sc(C(C)N4C(=O)c5ccccc5C4=O)nn23)cc1 (configuration not stated) ?
MbtI inh: 5; AID504770: -0.25; MenB inh: -11; PV pol inh: 102

How did COC(=O)C1(C)NC(c2ccccc2C)C2C(=O)N(C)C(=O)C21 (configuration not stated) do in these assays?
MbtI inh: -2; AID504770: -1.1; MenB inh: -54; PV pol inh: 106

What do the screens show for `O=C(O)c1ccc2ncsc2c1`?
MbtI inh: 77; AID504770: -0.35; PV pol inh: 88*

Results for CCOCC(O)CN (configuration not stated) ?
MbtI inh: -4; AID504770: -0.4; MenB inh: -10; PV pol inh: 100

What do the screens show for `O=C(/C=C/c1cnc2ccccc2n1)N1CCN(S(=O)(=O)c2ccccc2)CC1`?
MbtI inh: -7; AID504770: 0.35; MenB inh: -25; PV pol inh: 103

What do the screens show for `CCc1ccc(NC(=O)CN(c2ccc(C)cc2)S(=O)(=O)c2cccc3nonc23)cc1`?
MbtI inh: -4; AID504770: -0.65; MenB inh: -21; PV pol inh: 102

Results for Cc1cc(=O)oc2cc(OCC(=O)Oc3ccc4c(c3)OCO4)ccc12 ?
MbtI inh: 73; AID504770: -0.15; MenB inh: 0; PV pol inh: 83*

How did Cc1sc2nc(CCl)[nH]c(=O)c2c1C do in these assays?
MbtI inh: 0; AID504770: -0.5; PV pol inh: 98

What do the screens show for `Cc1nc2c3ccccc3nc(NNC(=O)CCC(=O)N3CCN(c4ccc(F)cc4)CC3)n2n1`?
PV pol inh: 95

How did COc1ccc(NC(=O)C2CCCN2c2cccc(C(F)(F)F)c2)cc1OC (configuration not stated) do in these assays?
MbtI inh: -1; AID504770: 0.15; MenB inh: 1; PV pol inh: 101

Results for O=C1C(Nc2ccccc2)=CC(=O)c2ncccc21 ?
MbtI inh: 3; MenB inh: -7; PV pol inh: 82*

How did COc1ccc(C)cc1NS(=O)(=O)c1ccc(-c2cnc(C3CC3)o2)cc1 do in these assays?
PV pol inh: 105

How did O=C(CC1OC(=O)c2ccccc21)c1ccc(Cl)s1 (configuration not stated) do in these assays?
MbtI inh: 6; AID504770: -0.2; MenB inh: -5; PV pol inh: 85*

What do the screens show for `CCC(C)c1ccc(N=C(NO)c2ccc(OC)cc2)cc1` (configuration not stated)?
MbtI inh: -1; AID504770: 0.45; PV pol inh: 100

How did NC(=O)c1c(NC(=O)/C=C/c2cccs2)sc2c1CCCC2 do in these assays?
MbtI inh: 53*; AID504770: -0.15; MenB inh: -43; PV pol inh: 99

How did O=S(=O)(c1cccc(Cl)c1Cl)N1CCOCC1 do in these assays?
MbtI inh: -6; AID504770: 0.95; MenB inh: 33*; PV pol inh: 100

Bioassay records: PubChem BioAssay, ICCB-Longwood Screening Facility, Harvard Medical School
